In the library only some 21% were active in any assay of this set; here they are far more common.
Pf growth 96h – Primary qHTS for delayed death inhibitors of the malarial parasite plastid, 96 hour incubation. P. falciparum luciferase reporter growth, 96 h. Potency, µM (titrated, usually from 28.7 µM), most hits filed as inhibitors. 6.9% of 320,000 active. AID 504834, 2011
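Luminescence readout: decreased luciferase signal marks inhibited growth of reporter-expressing P. falciparum in infected red cells (2% hematocrit, 0.05% parasitemia final), exposed to compound two generations (96 h, 37 C, 5% CO2).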
SARS PLpro yeast – qHTS of Yeast-based Assay for SARS-CoV PLP; Potency, µM (top dose mostly 32.9 µM), hits mostly activators; 0.19% of 330,000 active; S. cerevisiae expressing SARS-CoV PLpro, growth rescue; calls by dose curve; also: nearly all actives have a fitted effect of over 55% in size
Pf growth 48h – Primary qHTS for delayed death inhibitors of the malarial parasite plastid, 48 hour incubation | P. falciparum luciferase growth in erythrocytes, 48 h | Potency, µM (doses to about 28.7 µM), usual class: inhibitors | 5.9% of 310,000 active
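Growth was read as firefly luciferase luminescence after a 48 h, 37 C, 5% CO2 exposure of compounds to reporter-bearing P. falciparum cultures (0.1% parasitemia, 2% hematocrit final) in Albumax-supplemented RPMI 1640.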
Shiga toxin inh – A qHTS for Small Molecule Inhibitors of Shiga Toxin. Vero cells, Shiga toxin protein synthesis inhibition reporter. inhibition, % at 38.7 µM. 9.2% of 290,000 active. AID 2315, 2010; in the data active = inhibition mostly above about 28%, no sharp cut-off; inactive = mostly below about 43%
NS1 function inh – qHTS Assay for Inhibitors of Influenza NS1 Protein Function; Potency, µM (titrated, usually from 46.1 µM); 0.4% of 270,000 active; AID 2326, 2010; calls by dose curve; also: actives are rising curves; nearly all actives have a fitted effect of over 50% in size
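Growth recovery, yeast-based: influenza A NS1 expressed in S. cerevisiae causes slow growth, and suppressors are detected by OD600. The parent strain without NS1 is used as positive control.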
Cycloheximide cs – Cycloheximide Counterscreen for Small Molecule Inhibitors of Shiga Toxin. cell reporter, cycloheximide protein synthesis inhibition counterscreen. max response, %. 12% of 300,000 active. AID 2314, 2010; in the data active = max response mostly above about 13%, no sharp cut-off; inactive = mostly below about 14%; also: read at 38.3 µM for the half of the compounds with a filed dose
Hits are given with their value. Unless noted, calls follow the shape of the dose curve; as a rule, active = well fitted inhibition curve with a large enough effect; inconclusive = small, poorly fitted or top-dose-only effect, or another doubt; inactive = no such curve, though single readings can be large or run the other way.

What do the screens show for `CN1CCC(CNC(=O)Nc2ccccc2)(c2ccccc2)CC1`?
Pf growth 96h: inactive; SARS PLpro yeast: inactive; Pf growth 48h: inactive; Shiga toxin inh: inactive; NS1 function inh: inactive; Cycloheximide cs: inactive

How did Cc1cc(=O)[nH]c(SCC(=O)NC2CCCc3ccccc32)n1 (stereo not drawn) do in these assays?
Pf growth 96h: inactive; SARS PLpro yeast: inactive; Pf growth 48h: inconclusive; Shiga toxin inh: inactive; NS1 function inh: inactive; Cycloheximide cs: inactive

How did O=C(N[C@@H](Cc1ccccc1)C(=O)N1CCN(S(=O)(=O)c2cccc(F)c2)CC1)c1ccco1 do in these assays?
Pf growth 96h: inconclusive; SARS PLpro yeast: inactive; Pf growth 48h: inconclusive

What do the screens show for `O=C(COc1coc(CN2CCN(c3ccccc3F)CC2)cc1=O)NC1CCCC1`?
Pf growth 96h: inconclusive; SARS PLpro yeast: inactive; Pf growth 48h: inconclusive

Results for O=C(CCCc1c[nH]c2ccccc12)N1CCOCC1 ?
Pf growth 96h: inactive; SARS PLpro yeast: inactive; Pf growth 48h: inactive; Shiga toxin inh: inactive; NS1 function inh: inactive; Cycloheximide cs: 19.4

Results for O=S(=O)(N/N=C\c1cn(-c2ccccc2)nc1-c1ccccc1)c1ccccc1 ?
Pf growth 96h: inactive; SARS PLpro yeast: inactive; Pf growth 48h: inactive; Shiga toxin inh: inactive; NS1 function inh: inactive; Cycloheximide cs: inactive

Results for CCc1ccc(C(=O)CSc2n[nH]c(-c3ccncc3)n2)cc1 ?
Pf growth 96h: 5.2µM; SARS PLpro yeast: inactive; Shiga toxin inh: inactive; NS1 function inh: inactive; Cycloheximide cs: inactive

Results for COc1ccc(-n2c(-c3ccc(F)cc3)cnc2SCC(=O)NCc2ccco2)cc1 ?
SARS PLpro yeast: inactive; Pf growth 48h: inconclusive; Shiga toxin inh: 103.0; NS1 function inh: inactive; Cycloheximide cs: 49.2

What do the screens show for `Cc1[nH]c2ccccc2c(=O)c1C(=O)/C=C/c1ccccc1`?
Pf growth 96h: inconclusive; SARS PLpro yeast: inactive; Pf growth 48h: inconclusive; Shiga toxin inh: inactive; NS1 function inh: inactive; Cycloheximide cs: inactive

Results for COc1ccc(OC)c(C(=O)COC(=O)c2ccccc2O)c1 ?
Pf growth 96h: inactive; SARS PLpro yeast: inactive; Pf growth 48h: inactive; Shiga toxin inh: 110; NS1 function inh: inactive; Cycloheximide cs: 16

What do the screens show for `O=C(NCCCCc1ccccc1)Nc1cccc(F)c1`?
Pf growth 96h: inconclusive; SARS PLpro yeast: inactive; Pf growth 48h: inconclusive; Shiga toxin inh: 48; NS1 function inh: inactive; Cycloheximide cs: 47

How did O=C(Cn1nc(Cl)nc1Cl)c1cc2ccccc2oc1=O do in these assays?
Pf growth 96h: inconclusive; SARS PLpro yeast: inactive; Pf growth 48h: inactive; Shiga toxin inh: inactive; NS1 function inh: inactive; Cycloheximide cs: inactive

Results for O=C(N/N=C/c1ccc([N+](=O)[O-])o1)c1cn2ccc3ccccc3c2n1 ?
Pf growth 96h: inconclusive; SARS PLpro yeast: inactive; Pf growth 48h: 1.31µM; Shiga toxin inh: inactive; NS1 function inh: inactive; Cycloheximide cs: inactive

How did CCOc1cccc(N(C(=O)CCC(=O)Nc2cc(C)on2)C(C(=O)NC(C)(C)C)c2ccc(OC)cc2)c1 (stereo not drawn) do in these assays?
Pf growth 96h: inconclusive; SARS PLpro yeast: inactive; Pf growth 48h: 3.3µM; Shiga toxin inh: inactive; NS1 function inh: inactive; Cycloheximide cs: inactive

How did CCOc1ccc(-n2c(SC(C)C)nc3c(c2=O)SCC3)cc1 do in these assays?
Pf growth 96h: inactive; SARS PLpro yeast: inactive; Pf growth 48h: 8.3µM; Shiga toxin inh: inactive; NS1 function inh: inactive; Cycloheximide cs: inactive

Results for Nn1c(SCc2ccccn2)nncc1=O ?
Pf growth 96h: 11.7µM; SARS PLpro yeast: inactive; Pf growth 48h: inactive; Shiga toxin inh: inactive; NS1 function inh: inactive; Cycloheximide cs: inactive

How did Cc1c(C(c2ccccc2Br)c2c(C)n(C)n(-c3ccccc3)c2=O)c(=O)n(-c2ccccc2)n1C do in these assays?
Pf growth 96h: inconclusive; SARS PLpro yeast: inactive; Pf growth 48h: inactive; Shiga toxin inh: inactive; NS1 function inh: inactive; Cycloheximide cs: inactive

How did S=C(Nc1ccc2c(c1)OCO2)Nc1ccccc1Cl do in these assays?
Pf growth 96h: inactive; SARS PLpro yeast: inactive; Pf growth 48h: inactive; Shiga toxin inh: 35.5; NS1 function inh: inactive; Cycloheximide cs: 24.1

What do the screens show for `CCOC(=O)c1c(-c2ccccc2)csc1NC(=O)/C(C#N)=C/c1ccc(O)c(OC)c1`?
Pf growth 96h: inconclusive; SARS PLpro yeast: inactive; Pf growth 48h: inconclusive; Shiga toxin inh: inactive; NS1 function inh: inactive; Cycloheximide cs: inactive

How did O=C(CCl)Nc1cc(-c2ccccc2)nn1-c1ccccc1 do in these assays?
Pf growth 96h: 6.57µM; SARS PLpro yeast: inactive; Shiga toxin inh: inactive; NS1 function inh: inactive; Cycloheximide cs: 27.5

Results for CCCN1C(=O)/C(=C\C=C2/Sc3ccccc3N2CC)SC1=S ?
Pf growth 96h: inactive; SARS PLpro yeast: inactive; Pf growth 48h: inactive; Shiga toxin inh: inactive; NS1 function inh: inactive; Cycloheximide cs: inactive

Results for COc1ccc([C@]23Cc4ccccc4C(O2)c2c(c4ccc(OC)cc4oc2=O)O3)cc1 ?
Pf growth 96h: 1.69µM; SARS PLpro yeast: inconclusive; Pf growth 48h: inconclusive; Shiga toxin inh: active; NS1 function inh: inactive; Cycloheximide cs: 37.8

How did CC(C)C(=O)c1cn(CC(=O)NCc2ccco2)c2ccccc12 do in these assays?
Pf growth 96h: inconclusive; SARS PLpro yeast: inactive; Pf growth 48h: inactive; Shiga toxin inh: 58; NS1 function inh: inactive; Cycloheximide cs: 30

What do the screens show for `CC(=O)N1N=C(c2ccc(Cl)cc2)OC1c1ccc(C(C)C)cc1` (stereo not drawn)?
Pf growth 96h: inactive; SARS PLpro yeast: inactive; Pf growth 48h: inactive; Shiga toxin inh: 109.9; NS1 function inh: inactive; Cycloheximide cs: 30.4

Results for CCCCC(=O)Nc1ccc(C(=O)N(CC)c2ccccc2C)cc1 ?
Pf growth 96h: inconclusive; SARS PLpro yeast: inactive; Pf growth 48h: inconclusive; Shiga toxin inh: inactive; NS1 function inh: inactive; Cycloheximide cs: inactive

What do the screens show for `COc1ccccc1NC(=O)c1ccc(S(=O)(=O)N2CCCC(C)C2)cc1` (stereo not drawn)?
Pf growth 96h: inactive; SARS PLpro yeast: inactive; Pf growth 48h: inactive; Shiga toxin inh: inactive; NS1 function inh: inactive; Cycloheximide cs: inactive

How did CCCOc1cccc(C(=O)Nc2ccc(Br)cc2F)c1 do in these assays?
Pf growth 96h: inactive; SARS PLpro yeast: inactive; Pf growth 48h: inactive; Shiga toxin inh: 67.7; NS1 function inh: inactive; Cycloheximide cs: 41.6

What do the screens show for `COc1ccc(NC(=O)/C(=C\c2ccncc2)NC(=O)c2ccccc2)cc1`?
Pf growth 96h: inactive; SARS PLpro yeast: inactive; Pf growth 48h: inconclusive; Shiga toxin inh: inactive; Cycloheximide cs: inactive

What do the screens show for `COC(=O)c1ccc(CNC(=O)CNC(=O)c2sc3ccccc3c2Cl)cc1`?
Pf growth 96h: inactive; SARS PLpro yeast: inactive; Pf growth 48h: inconclusive

How did Cc1cccc(-n2ncc3c(NCCCn4ccnc4)ncnc32)c1 do in these assays?
Pf growth 96h: inconclusive; SARS PLpro yeast: inactive; Pf growth 48h: inconclusive; Shiga toxin inh: 74.5; NS1 function inh: inactive; Cycloheximide cs: 61.8

Source: PubChem
